Measured values as given in PubChem BioAssay (EPA / NIEHS).
Calls of active or inactive are those of the source. How the source made its calls: active means hit-call score of the fitted dose curve at least 0.9, where 1 is the maximum; inactive means score below 0.9.

Read-out: Transforming Growth Factor (TGFA), TGFA (gene 7039)
Experiment: LTEA_HepaRG_TGFA: Life Technologies and Expression Analysis (LTEA) Assay for Transforming Growth Factor (TGFA) using HepaRG (AID 2283532)
Details: mRNA level, 48 h; actives raise or lower the signal
In short: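 qRT-PCR read-out of TGFA transcript, normalized to three housekeeping genes, fitted bidirectionally against 0.5% DMSO baseline. Human HepaRG cultures received chemicals for 48 h at eight half-log concentrations, top 100 uM.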

Row | SMILES | outcome | AC50
1 | Cc1cc(CCN2CCN(c3nsc4ccccc34)CC2)cc2c1NC(=O)CC2(C)C | inactive | –
2 | c1ccc2c(c1)Cc1ccccc1-2 | inactive | –
3 | COC(=O)CCCCC(=O)OC | inactive | –
4 | C#C[C@]1(O)CC[C@H]2[C@@H]3CCC4=CC(=O)CC[C@@H]4[C@H]3CC[C@@]21C | inactive | –
5 | CC(=O)NC1(c2cccc(F)c2)CCN(CC[C@@]2(c3ccc(Cl)c(Cl)c3)CN(c3ccccc3)C(=O)CO2)CC1 | inactive | –
6 | CC(O)CO (stereo not drawn) | inactive | –
7 | COCC(C)OCC(C)O (stereo not drawn) | inactive | –
8 | CC(=O)CC(C)(C)O | inactive | –
9 | CC(C)(C)c1cc(C(C)(C)C)c(O)c(C(C)(C)C)c1 | inactive | –
10 | CN1CCC[C@H]1c1cccnc1 | inactive | –
11 | CC(C)(C)CC(C)(C)c1ccc(O)c(-n2nc3ccccc3n2)c1 | inactive | –
12 | Nc1cccc2c(N)cccc12 | inactive | –
13 | CCC(=C(c1ccc(O)cc1)c1ccc(OCCN(C)C)cc1)c1ccccc1 | inactive | –
14 | CC[C@H](C)[C@@H](C(=O)O)n1sc2ccccc2c1=O | inactive | –
15 | OC1CCC(C2CCCCC2)CC1 (stereo not drawn) | inactive | –
16 | O=[N+]([O-])c1ccc(O)cc1 | inactive | –
17 | CCN(CC)CCNc1ccc(CNC=O)c2sc3ccc(OC)cc3c(=O)c12 | – | 12.5 µM (active)
18 | O=C(OCCOCCOC(=O)c1ccccc1)c1ccccc1 | inactive | –
19 | CCC(C)(C)C1CCC(O)CC1 (stereo not drawn) | inactive | –
20 | CCCCCCCCOC(=O)CCCCCCCCC(=O)OCCCCCCCC | inactive | –
21 | CC[C@H](c1ccc(O)cc1)[C@@H](CC)c1ccc(O)cc1 | inactive | –
22 | CCCCCCCCC(=O)O | inactive | –
23 | CCCCOCCO | inactive | –
24 | Cc1cc(C)c(O)c(C)c1 | inactive | –
25 | CCCOC(=O)c1ccc(O)cc1 | inactive | –
26 | c1ccc2c(c1)ccc1ccccc12 | inactive | –
27 | CC(C)(C)c1ccc(O)c(C(C)(C)C)c1 | inactive | –
28 | NC(=O)N1C(=O)C(C(=O)c2cc(Cl)cs2)c2cc(F)c(Cl)cc21 (stereo not drawn) | – | 89.3 µM (active)
29 | CCOC(=O)CC(O)(CC(=O)OCC)C(=O)OCC | inactive | –

Read-out: Transforming Growth Factor (TGFB1), TGFB1 (gene 7040)
Experiment: LTEA_HepaRG_TGFB1: Life Technologies and Expression Analysis (LTEA) Assay for Transforming Growth Factor (TGFB1) Transporter using HepaRG (AID 2283533)
Details: mRNA level, 48 h; actives raise or lower the signal
In short: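 Expression change of TGFB1 in human HepaRG cells is measured after a 48 h chemical exposure, up to 100 uM in 0.5% DMSO vehicle. Curves are fitted in both directions relative to the DMSO baseline.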

Row | SMILES | AC50 | outcome
30 | Cc1cc(CCN2CCN(c3nsc4ccccc34)CC2)cc2c1NC(=O)CC2(C)C | 35.4 µM (active) | –
31 | c1ccc2c(c1)Cc1ccccc1-2 | – | inactive
32 | COC(=O)CCCCC(=O)OC | – | inactive
33 | C#C[C@]1(O)CC[C@H]2[C@@H]3CCC4=CC(=O)CC[C@@H]4[C@H]3CC[C@@]21C | – | inactive
34 | CC(=O)NC1(c2cccc(F)c2)CCN(CC[C@@]2(c3ccc(Cl)c(Cl)c3)CN(c3ccccc3)C(=O)CO2)CC1 | – | inactive
35 | CC(O)CO (stereo not drawn) | – | inactive
36 | COCC(C)OCC(C)O (stereo not drawn) | – | inactive
37 | CC(=O)CC(C)(C)O | – | inactive
38 | CC(C)(C)c1cc(C(C)(C)C)c(O)c(C(C)(C)C)c1 | – | inactive
39 | CN1CCC[C@H]1c1cccnc1 | – | inactive
40 | CC(C)(C)CC(C)(C)c1ccc(O)c(-n2nc3ccccc3n2)c1 | – | inactive
41 | Nc1cccc2c(N)cccc12 | – | inactive
42 | CCC(=C(c1ccc(O)cc1)c1ccc(OCCN(C)C)cc1)c1ccccc1 | 97.5 µM (active) | –
43 | CC[C@H](C)[C@@H](C(=O)O)n1sc2ccccc2c1=O | – | inactive
44 | OC1CCC(C2CCCCC2)CC1 (stereo not drawn) | – | inactive
45 | O=[N+]([O-])c1ccc(O)cc1 | – | inactive
46 | CCN(CC)CCNc1ccc(CNC=O)c2sc3ccc(OC)cc3c(=O)c12 | – | inactive
47 | O=C(OCCOCCOC(=O)c1ccccc1)c1ccccc1 | – | inactive
48 | CCC(C)(C)C1CCC(O)CC1 (stereo not drawn) | – | inactive
49 | CCCCCCCCOC(=O)CCCCCCCCC(=O)OCCCCCCCC | – | inactive
50 | CC[C@H](c1ccc(O)cc1)[C@@H](CC)c1ccc(O)cc1 | 79.5 µM (active) | –
51 | CCCCCCCCC(=O)O | – | inactive
52 | CCCCOCCO | – | inactive
53 | Cc1cc(C)c(O)c(C)c1 | – | inactive
54 | CCCOC(=O)c1ccc(O)cc1 | – | inactive
55 | c1ccc2c(c1)ccc1ccccc12 | – | inactive
56 | CC(C)(C)c1ccc(O)c(C(C)(C)C)c1 | – | inactive
57 | NC(=O)N1C(=O)C(C(=O)c2cc(Cl)cs2)c2cc(F)c(Cl)cc21 (stereo not drawn) | – | inactive
58 | CCOC(=O)CC(O)(CC(=O)OCC)C(=O)OCC | – | inactive
